ABCB6 inh MLPCN: ABCB6 transporter inhibitors, primary screen, K562-ABCB6 cells, flow cytometry, MLPCN library | K562-ABCB6 porphyrin accumulation, 1 h; stronger effect = lower value | fluorescence ratio to DMSO, % at 10 µM | hit rate 0.19% among 360,000 | AID 602162, 2011;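 active = fluorescence ratio to DMSO below 75%, the collection mean minus 3 SD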;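 also: signal is porphyrin accumulated inside mitochondria; lower ratio means ABCB6 inhibition with less porphyrin fluorescence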
Target sequence (Q9NP58 whole entry, looked up): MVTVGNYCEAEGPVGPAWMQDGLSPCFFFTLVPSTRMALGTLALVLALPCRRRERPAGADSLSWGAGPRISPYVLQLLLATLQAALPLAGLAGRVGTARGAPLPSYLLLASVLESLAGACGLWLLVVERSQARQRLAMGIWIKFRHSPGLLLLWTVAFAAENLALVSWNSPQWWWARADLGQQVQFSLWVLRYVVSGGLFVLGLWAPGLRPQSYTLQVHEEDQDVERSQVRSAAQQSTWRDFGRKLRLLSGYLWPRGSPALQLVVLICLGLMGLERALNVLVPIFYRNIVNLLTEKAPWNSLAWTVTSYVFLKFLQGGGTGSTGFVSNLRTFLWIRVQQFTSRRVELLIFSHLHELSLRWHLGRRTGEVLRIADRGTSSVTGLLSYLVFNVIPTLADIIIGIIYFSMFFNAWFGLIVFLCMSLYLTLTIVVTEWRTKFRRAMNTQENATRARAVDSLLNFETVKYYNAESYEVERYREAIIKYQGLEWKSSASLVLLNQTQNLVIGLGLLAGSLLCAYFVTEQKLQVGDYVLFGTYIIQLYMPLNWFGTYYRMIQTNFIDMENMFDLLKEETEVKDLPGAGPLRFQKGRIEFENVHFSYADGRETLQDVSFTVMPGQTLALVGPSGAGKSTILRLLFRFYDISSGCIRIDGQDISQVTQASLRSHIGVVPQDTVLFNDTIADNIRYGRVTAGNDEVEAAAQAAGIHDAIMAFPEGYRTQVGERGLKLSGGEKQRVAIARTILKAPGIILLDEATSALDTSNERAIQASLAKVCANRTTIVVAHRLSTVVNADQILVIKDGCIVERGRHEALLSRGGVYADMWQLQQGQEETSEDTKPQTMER
PG9 Ab binder: binders of HIV-1 gp120 antibody PG9, primary screen, biochemical, TR-FRET; HIV-1 gp120 / PG9 antibody interaction; hit rate 0.43% among 360,000; TR-FRET gp120-PG9 antibody binding; inhibition, % at 6.7 µM; in the data active = inhibition above about 8.5%
Exocytosis inh: LAMP-1 surface exposure blockers, TALL-104 cells – cell-based, flow cytometry, MLPCN library, primary screen | TALL-104 LAMP-1 surface exposure; cells stimulated with thapsigargin and PMA | inhibition, % at 10 µM | hit rate 0.66% among 360,000;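 active = inhibition above about 55%, limit read from the data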
rCAG binder: binders of r(CAG) RNA repeats, primary screen, biochemical, fluorescence; r(CAG) RNA repeat, TO-PRO-1 dye displacement fluorescence; inhibition, % at 3 µM; hit rate 1.3% among 370,000;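 active = inhibition above the plate cutoff, the mean of all test compounds on that plate plus 3 SD, cut at about 35% in these data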;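 also: higher means more dye released from RNA so lower well fluorescence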
Large screens that a line does not name were inactive; ! = repeats disagree. Rows were chosen to be rich in hits. Some 2.5% of all compounds tested hit in one or more screens of this group.

CCOC(=O)C1=CC[C@@H](c2ccc(F)cc2)N(S(=O)(=O)c2ccc(C)cc2)[C@H]1c1ccccc1	none
COc1ccc(-c2nc3ccc(Cl)cn3c2Cc2ccccc2C(F)(F)F)cc1OC	rCAG binder 42
COc1ccc2[nH]c3c(c2c1)CCNC3(C)CCc1ccc(Cl)nc1 (configuration not stated)	none
CCCCOC(=O)Nc1ccc(S(=O)(=O)Nn2cnnc2)cc1	none
CCCCC1=CC2=C(c3ccco3)C(=O)C(C)(OC(=O)c3ccc(OC)cc3)C(=O)C2=CN1c1ccc(OC)cc1 (configuration not stated)	PG9 Ab binder 11
CCN(C)C1CN(Cc2cn(Cc3cccc(C(F)(F)F)c3)nn2)S(=O)(=O)C1 (configuration not stated)	none
COc1ccc(-[n+]2c(C)cc(/C=C3\Sc4ccccc4N3C)cc2C)cc1	Exocytosis inh 61
CN1C(=O)/C(=N\OC(=O)c2cccc3ccccc23)c2ccccc21	Exocytosis inh 80.2
O=C1c2c(O)ccc(O)c2C(=O)c2c(NCCNCCO)ccc(NCCNCCO)c21	rCAG binder 54!
O=[N+]([O-])/C=C/c1c(OCc2ccccc2)ccc2ccccc12	Exocytosis inh 77.9 (no result: PG9 Ab binder, rCAG binder)
CCc1ccc(C(O)c2ncc(-c3ccc4ccccc4c3)[nH]2)cc1 (configuration not stated)	none
ClCc1ncc(-c2ccc(Cl)cc2)o1	none
Cc1ccc2[nH]c(=O)c(CN(C(=O)c3cccs3)c3ccccc3)cc2c1	none
CCN1Cc2c(/C=C/c3ccccc3)nc3ccc(OC)cc3c2N(c2cccc(Cl)c2)C1	Exocytosis inh 65
Cc1cc(C)c2c(=O)n(CC(=O)Nc3cccc(Cl)c3C)sc2n1	Exocytosis inh 65
Cn1nc(C(F)(F)F)c(/C=N/OC(=O)c2ccccc2)c1Cl	Exocytosis inh 57
O=C(NC(=S)N(CCO)Cc1ccccc1)c1ccc(F)cc1Cl	none
Cc1cccc(N=N/C(=C\O)C(=O)c2ccc(Br)cc2)c1	Exocytosis inh 101
COc1cc(N=c2ssnc2Cl)cc(OC)c1OC	Exocytosis inh 99
COc1ccc(/C=N/Nc2ccc(C(=O)O)cc2)cc1Br	none
CCC(C)(C)NC(=O)CN(C(=O)CCC(=O)Nc1nccs1)c1ccc2c(c1)OCCO2	none
COC(=O)[C@]12C[C@H](CC(=O)N3CCN(C(=O)C4CC4)CC3)C(=O)N(Cc3ccco3)C1=C[C@H](C1CCCC1)O[C@@H]2C	none (no result: ABCB6 inh MLPCN, PG9 Ab binder, Exocytosis inh)
CC(=O)c1ccc2c(c1)C1C=CCC1C(C(=O)O)N2 (configuration not stated)	rCAG binder 96
CC(C)Cc1nnc(NS(=O)(=O)c2ccccc2)s1	none
N#Cc1ccc(N=c2ssnc2Cl)cc1	Exocytosis inh 99!
CCOC(=O)C1=C(Cc2ccc(F)cc2)C(=O)c2ccccc2C1=O	Exocytosis inh 100
COc1ccccc1C(=O)Nc1nc(-c2ccc(S(=O)(=O)N3CCOCC3)cc2)cs1	Exocytosis inh 65
COc1cc(NC(=O)c2ccc3c(SCC(=O)O)c4c(nc3c2)CCCC4)cc(OC)c1OC	none
CCCNCc1cc(Br)ccc1OCC(=O)NCCc1ccccc1	none
COc1cc(/C=C2\SC(=S)N(CCC(=O)Nc3cccc(O)c3)C2=O)cc(OC)c1OC	Exocytosis inh 85
CCCc1c(C)[nH]c2ccc(C(=O)O)cc2c1=S	rCAG binder 45
COC(=O)c1cccc(NC(=O)/C=C/c2ccc([N+](=O)[O-])cc2)c1	none
O=C(NCc1cccnc1)c1cc(C2CCCCN2C(=O)OCc2ccccc2)on1 (configuration not stated)	none
COC(=O)C(CC(=O)c1ccc(C)cc1)n1nc(C)cc1C (configuration not stated)	Exocytosis inh 56.6
Cc1ccccc1C(=O)OCC(=O)NCc1ccco1	Exocytosis inh 62
Cc1cc2nc(-c3ccccc3)c(Cc3cccc(Cl)c3)n2c(C)c1Br	rCAG binder 51.9
CC(C)C[C@H]1CN=C(Nc2ccccc2)N1CC1CCC(C(C)(C)C)CC1 (some centres not stated)	Exocytosis inh 93 (no result: PG9 Ab binder, rCAG binder)
CCCCOC(=O)Nc1ccc(S(=O)(=O)Nc2cc(C)nc(C)n2)cc1	none
O=C(C#Cc1ccccc1)c1cccc([N+](=O)[O-])c1	ABCB6 inh MLPCN 71

Screens from PubChem.
